# Several values for one entry are separate records, joined by “and”; a condition that tells them apart may be missing. Equal values may be shown once. Results filed as inconclusive are left out. Activity calls are given as the source filed them. Calls follow the shape of the dose curve; as a rule, active = well fitted cell-killing curve with a large enough effect; inconclusive = small, poorly fitted or top-dose-only effect, or effect the other way; inactive = no such curve, though single readings can be large or run the other way.
# Assay: Viability qHTS for spleen associated tyrosine kinase inhibitor (SYKi) drug resistant MV4-11 cells (AID 1963824); also: nearly all actives have a fitted effect of over 35% in size
# Settings: SYKi-resistant MV4-11 viability, CellTiter-Glo, 72 h; series mostly up to 45 µM
# Method in brief: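 SYK-inhibitor-resistant MV4-11 AML cells were seeded at 500 per well onto compound and cultured 72 hours (37 °C, 5% CO2). CellTiter-Glo was then added, and after 10 min at room temperature, luminescence gave viability.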
# Potency is read from the fitted curve at half-maximal effect.
row,SMILES,Potency
1,CCNC(=O)Nc1ccc(-c2nc3c(c(N4CCOCC4C)n2)CCN(C2COC2)C3)cc1 (stereo not given),1.16 µM (active)
2,COCC(=O)NC/C=C/c1ccc2ncnc(Nc3ccc(Oc4ccc(C)nc4)c(C)c3)c2c1,9.2 µM (active)
3,NC(N)=NC(=O)c1cnn(-c2cccc3ncccc23)c1C1CC1,3.26 µM (active)
4,Nc1nc(-c2nn(Cc3ccccc3F)c3ncccc23)ncc1C1CC1,1.32 µM (active)
5,Cc1ccccc1CN1CCn2c1nc1c(c2=O)CN(Cc2ccccc2)CC1,inactive
6,C=C1CCC2[C@](C)(CO)CCC[C@@]2(C)[C@@H]1CCC1=CCOC1=O (stereo not given in full),7.18 µM (active)
7,C=C1CC[C@@H]2[C@@](C)(CO[C@@H]3O[C@H](CO)[C@@H](O)[C@H](O)[C@H]3O)[C@H](O)CC[C@@]2(C)[C@@H]1CC/C(C)=C/CO[C@@H]1O[C@H](CO)[C@@H](O)[C@H](O)[C@H]1O,inactive
8,CC(C)CN(CC(=O)N(CCCN1CCCC1=O)CC(N)=O)C(=O)CNCCc1ccccc1F,inactive
9,CO[C@@H]1[C@]2(O)C(=O)N3/C=C\C(C)(C)c4[nH]c5ccccc5c4/C=C\3C(=O)N2[C@]23[C@H](CO)C(C)(C)N2c2ccccc2[C@]13O,inactive
10,COc1c2c(c(C)c3c1C(=O)OC3)OC1(C)CC(O)C(C(C)(C)O)C(C)(CCC(=O)O)C1C2 (stereo not given),3.17 µM (active)
11,Nc1nc2c(c(=O)[nH]1)N1CN(c3ccc(C(=O)N[C@@H](CCC(=O)O)C(=O)O)cc3)CC1CN2 (stereo not given in full),0.833 µM (active)
12,CC(C)S(=O)(=O)NC[C@H](C)c1ccc(NC(=O)c2cc(F)cc(F)c2)cc1,14.6 µM (active)
13,C[C@@]12CC[C@@H]3[C@@](CC[C@H]4[C@@]3(C)CCC[C@@]4(C)C(=O)O)(CC1=O)C2,inactive
14,COc1nnc2ccc(N3CCC(c4ccc(OCCN5CCN(C)C(=O)[C@H]5C)cc4)CC3)nn12,0.0372 µM (active)
15,CNCCC(c1cccs1)c1ccc(O)c2ccccc12 (stereo not given),14.6 µM (active)
16,CCC/C=C/C(=O)O[C@H]1CC(C)(C)CC2[C@@]13[C@H](O)C[C@]1(C)[C@@]2(CCC2[C@@]4(C)CC[C@H](O[C@@H]5O[C@H](C(=O)O)[C@@H](O)[C@H](O[C@@H]6O[C@H](CO)[C@H](O)[C@H](O)[C@H]6O[C@@H]6O[C@@H](C)[C@H](O)[C@@H](O)[C@H]6O[C@@H]6OC[C@](O)(CO)[C@H]6O)[C@H]5O[C@@H]5O[C@H](CO)[C@H](O)[C@H](O)[C@H]5O)C(C)(C)C4CC[C@]21C)O[C@H]3O (stereo not given in full),2.75 µM (active)
17,Cc1cccc(C)c1OCc1cc(C(=O)N2CCC(c3ccncc3)CC2)no1,9.2 µM (active)
18,COc1ccc([C@@]2(O)c3c(ccc(CC=C(C)C)c3O)NC(=O)[C@@H]2OC)cc1,14.3 µM (active)
19,NC(=O)C1=CC2C3C=CC2C(OC3=O)O1 (stereo not given),26.6 µM (active)
20,CCC(C)/C=C(C)/C=C/C1=CC2=C(Cl)C(=O)C(C)(OC(C)=O)C(=O)C2=CN1C(CCC(=O)O)C(=O)O (stereo not given),inactive

row,SMILES,Potency
1,Cc1cc(C)c(CNC(=O)c2cc(-c3ccc(N4CCN(C)CC4)nc3)cc3c2c(C)cn3C(C)C)c(=O)[nH]1,14.8 µM (active) and 16.6 µM (active)
2,COc1cc2ncnc(Nc3ccc(F)c(Cl)c3)c2cc1O,9.2 µM (active)
3,O=C1OC2(c3ccc(O)cc3Oc3cc(O)ccc32)c2ccccc21,inactive
4,C=C(C)[C@H]1CC[C@]2(C(=O)O)CC[C@]3(C)C(CCC4[C@@]5(C)CCC(=O)C(C)(C)C5CC[C@]43C)C12 (stereo not given in full),1.42 µM (active)
5,OCCc1ccc(O[C@@H]2O[C@H](CO)[C@@H](O)[C@H](O)[C@H]2O)c(O)c1,inactive
6,Cc1ccc(-n2nc(C(C)(C)C)cc2NC(=O)Nc2cc(COc3cccnc3)[nH]n2)cc1,0.146 µM (active)
7,CCOc1ccc(-n2c(C(C)N(Cc3cccnc3)C(=O)Cc3ccc(F)c(C(F)(F)F)c3)nc3ncccc3c2=O)cc1 (stereo not given),16.4 µM (active)
8,CC(C)c1ccc(-c2cc(=O)c3ccccc3o2)cc1,13 µM (active)
9,CC1(CO)CCCC2(C)C3COC(=O)C3=CC(O)C12 (stereo not given),inactive
10,Cc1ncsc1-c1ccc([C@H](C)NC(=O)[C@@H]2C[C@@H](O)CN2C(=O)[C@@H](NC(=O)COCCCOCCNC(=O)C[C@@H]2N=C(c3ccc(Cl)cc3)c3c(sc(C)c3C)-n3c(C)nnc32)C(C)(C)C)cc1,0.0023 µM (active)
11,O=C1[C@H](Cc2ccc(O)cc2)N2C(=O)CCN(C(=O)NCc3ccccc3)[C@H]2CN1Cc1cccc2ccccc12,1.48 µM (active)
12,Cc1cc(C)c2nc(-c3ccccn3)cc(C(=O)Nc3ccc(S(=O)(=O)Nc4onc(C)c4C)cc3)c2c1,25.9 µM (active)
13,COC(=O)C#Cc1ccc([N+](=O)[O-])cc1,2.59 µM (active)
14,COc1cc2ncnc(Nc3ccc(NC(=O)c4ccccc4)cc3)c2cc1OC,4.61 µM (active)
15,CC(=O)OC[C@@]12C(=O)C[C@@H](C)[C@]3(C[C@@H](c4ccoc4)OC3=O)[C@H]1CC[C@H](OC(C)=O)[C@]21CO1,inactive
16,CC(C)CCC[C@@H](C)[C@H]1CC[C@H]2[C@@H]3CC=C4C[C@@H](OC(=O)NCCN(C)C)CC[C@]4(C)[C@H]3CC[C@]12C,16.4 µM (active)
17,COc1ccc(CCC(=O)O)c(O[C@@H]2O[C@H](CO)[C@@H](O)[C@H](O)[C@H]2O)c1,inactive
18,CC(C)c1ccc(NC(=O)C(c2ccccc2)N(C)C(=O)Cc2c[nH]c3ccccc23)cc1 (stereo not given),18.4 µM (active)
19,Cc1ccc([C@@H]2CC=C(C(=O)O)[C@H](c3ccc(C(C)(C)C)cc3)N2S(=O)(=O)c2ccc(C)cc2)cc1,16.4 µM (active)
20,Cc1c(CN(C)C(=O)/C=C/c2cnc3c(c2)CCC(=O)N3)oc2ccccc12,inactive

# Reference: PubChem BioAssay (NCATS)
